The record followed here is PubChem BioAssay (NCATS).

SMILES strings stand for the structures. Values joined by “and” are separate entries in the source; they are usually repeats but may differ in a detail not shown here. Equal entries are not always repeated. Inconclusive results are not listed. Unmarked numbers belong to inactive results. Active and inactive are the calls of the source. Calls follow the shape of the dose curve; as a rule, active = well fitted curve in the direction sought with a large enough effect; inconclusive = small, poorly fitted or top-dose-only effect, or another doubt; inactive = no such curve, though single readings can be large; an effect the other way counts as inactive or inconclusive.

In one assay the test system is MKL-1. Put plainly: qHTS assay to identify novel small-molecules to repurpose for Merkel cell carcinoma treatment (AID 1296009). Also: nearly all actives have a fitted effect of over 60% in size. Also: potency is read from the fitted curve at half-maximal effect. The following applies: MCC and control cell lines, CellTiter-Glo viability, 72 h; series mostly up to 46 µM. The essentials: (§1)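 Cell viability measured by CellTiter-Glo following 72 hr compound treatment at 37 degree celsius, with NPC and MIPE libraries tested in 8- and 11-point concentration series.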

The next assay relates to MKL-2. Described as above. The note with it: MCC and control cell lines, CellTiter-Glo viability, 72 h; series mostly up to 46 µM. In a few lines: as §1
The test system of a further assay is UISO. The assay is described as above. The following applies: MCC and control cell lines, CellTiter-Glo viability, 72 h; series mostly up to 46 µM. In a few lines: as §1
On the technique in general: In ATP-based viability assays light output follows the ATP content of the culture.

The test system of the next assay is WaGa. The description is as above. The following applies: MCC and control cell lines, CellTiter-Glo viability, 72 h; series mostly up to 46 µM. The essentials: as §1
Another assay relates to C33A. The experiment in a line: Primary qHTS to identify gynecologic anti-cancer compounds using libraries of approved drugs and bioactive compounds (AID 1345084). Also: nearly all actives have a fitted effect of over 55% in size. Also: potency is read from the fitted curve at half-maximal effect. The following applies: Gynecologic cancer cell panel viability, ATPlite luminescence, 48 h; series mostly up to 57.5 µM. In a few lines:
(§2)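 ATP-based viability (ATPlite), 1,000 cells/well, 16 h pre-incubation, 48 h compound at 37 C, 5% CO2, 15 min RT before read.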
On the technique in general: Quantitative high-throughput screening tests each substance at several concentrations.

A further assay has as its system CASKI. The description is as above. The following applies: Gynecologic cancer cell panel viability, ATPlite luminescence, 48 h; series mostly up to 57.5 µM. The essentials:
as §2

The next assay deals with Es-2. The assay is described as above. The following applies: Gynecologic cancer cell panel viability, ATPlite luminescence, 48 h; series mostly up to 57.5 µM. The essentials:
as §2

The subject of the next assay is HeLa. Described as above. The note with it: Gynecologic cancer cell panel viability, ATPlite luminescence, 48 h; series mostly up to 57.5 µM. The essentials: as §2
For another assay, the system named is Hek293T. The description is as above. The note with it: Gynecologic cancer cell panel viability, ATPlite luminescence, 48 h, control line for the selectivity index; series mostly up to 57.5 µM. In a few lines:
as §2

The next assay has as its system JEG-3. Described as above. The note with it: Gynecologic cancer cell panel viability, ATPlite luminescence, 48 h; series mostly up to 57.5 µM. In a few lines:
as §2

The next assay deals with OV90. The description is as above. The note with it: Gynecologic cancer cell panel viability, ATPlite luminescence, 48 h; series mostly up to 57.5 µM. In a few lines: as §2
The next assay has as its system PA-1. The assay is described as above. The note with it: Gynecologic cancer cell panel viability, ATPlite luminescence, 48 h; series mostly up to 57.5 µM. The essentials:
as §2

For a further assay, the system named is SKOV3. The description is as above. The note with it: Gynecologic cancer cell panel viability, ATPlite luminescence, 48 h; series mostly up to 57.5 µM. In a few lines: as §2
For a further assay, the system named is Tov-21-G. Described as above. The note with it: Gynecologic cancer cell panel viability, ATPlite luminescence, 48 h; series mostly up to 57.5 µM. In a few lines: as §2
Another assay relates to Tov112D. The description is as above. The following applies: Gynecologic cancer cell panel viability, ATPlite luminescence, 48 h; series mostly up to 57.5 µM. The essentials: as §2
Assay [1] in a line: Drug repurposing screens with cells derived from glioblastoma tumor samples (AID 1345199). Also: nearly all actives have a fitted effect of over 40% in size. The note with it: GBM patient neurospheres viability, ATP luminescence, 48 h. The essentials: (§3)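 Primary testing used CD133+ neurospheres from four GBM patients, seven concentrations, 48 h exposure and ATP-based viability; confirmation added three slower-growing patient lines.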
Another assay deals with astro. The assay is described as above. The following applies: viability, ATP luminescence, 48 h; series mostly up to 45.9 µM. The essentials:
as §3

The mark [2] stands for this setting: at 20 µM (top of the series), tumour line C.
Where [3] appears, read: at 21.2 µM (top of the series), tumour line B.
The mark [4] stands for this setting: at 21.2 µM (top of the series), tumour line D.
[5] abbreviates: at 21.3 µM (top of the series), tumour line A.
The mark [6] stands for this setting: at 45.9 µM (top of the series), tumour line B.
The mark [7] stands for this setting: at 45.9 µM (top of the series), tumour line D.
The mark [8] stands for this setting: at 46 µM (top of the series), tumour line A.
The mark [9] stands for this setting: at 46.1 µM (top of the series), tumour line C.
% is scaled to controls: 0 for no effect and ±100 for the full control effect.

As to `CCN(CC)C(=O)c1ccc(O)c(OC)c1`, the Potency entry in the assay on MKL-1, in the assay with MKL-2, with UISO, in the assay on WaGa, in the assay with C33A and in the assay with CASKI was “inactive” throughout. The Potency result in the assay with Es-2, in the assay on HeLa, in the assay with Hek293T, with JEG-3, with OV90 and in the assay on PA-1 was “inactive” throughout. The Potency result in the assay on SKOV3, in the assay with Tov-21-G, with Tov112D and in the assay on astro was “inactive” throughout. The activity, negative = cell killing was -17.1% in assay [1] (setting [2]); -3.79% in assay [1] (setting [3]); 8.85% in [1] (setting [4]); -7.96% in [1] (setting [5]); -9.11% in assay [1] (setting [6]); 5.23% in assay [1] (setting [7]). The values for the activity, negative = cell killing in assay [1] (setting [8]) and in assay [1] (setting [9]) were -18.7% and -18.9%, respectively.

On to `CCCCC1C(=O)N(c2ccccc2)N(c2ccccc2)C1=O`, for which the Potency entry with MKL-1, in the assay on MKL-2, in the assay with UISO, in the assay with WaGa, in the assay with C33A and in the assay on CASKI was “inactive” each time. The Potency entry in the assay with Es-2, in the assay on HeLa, with Hek293T, in the assay with JEG-3, in the assay on OV90 and in the assay on PA-1 was “inactive” in each case. Also, the Potency result in the assay with SKOV3, in the assay on Tov-21-G, in the assay on Tov112D and in the assay with astro was “inactive” each time. In addition, the activity, negative = cell killing in [1] (setting [6]) is -14.3% and -18.7%; in assay [1] (setting [7]), -13.1% and -6.92%; in assay [1] (setting [9]) it was 4.16% and -25.1%.

Turning to `C[N+]1(C)[C@@H]2CC(OC(=O)[C@H](CO)c3ccccc3)C[C@H]1[C@H]1O[C@@H]12` (stereo partly drawn), the Potency result in the assay on MKL-1, in the assay with MKL-2, with UISO and in the assay with WaGa was “inactive” each time. In addition, the activity, negative = cell killing is -9.31% in [1] (setting [6]), -20.1% in [1] (setting [7]), -28.4% in assay [1] (setting [8]) and -22.8% in [1] (setting [9]).

In the case of `CC1=C(/C=C/C(C)=C/C=C/C(C)=C/C(=O)Nc2ccc(O)cc2)C(C)(C)CCC1`, the Potency in the assay with MKL-1 is 26.6 µM (active); in the assay with MKL-2, 10.6 µM (active); in the assay on UISO it was 9.44 µM (active); in the assay with WaGa, 23.7 µM (active); with C33A, 7.94 µM (active); in the assay on Hek293T, 20 µM (active). Moreover, the Potency in the assay on OV90 is 31.6 µM (active); with PA-1 it was 4.47 µM (active); with Tov-21-G, 20 µM (active).

Take `CCn1c(C(=O)N(C2CC2)C2CC2)cc2c3c(ncn3C)c(Nc3cc(C)n(C)n3)nc21`: the Potency result in the assay on MKL-1, in the assay with MKL-2, in the assay on UISO, in the assay on WaGa, with C33A and with CASKI was “inactive” each time. The Potency entry in the assay on Es-2, with HeLa, in the assay on Hek293T, in the assay with JEG-3, in the assay with OV90 and with PA-1 was “inactive” in each case. In addition, the Potency result in the assay with SKOV3, in the assay on Tov-21-G and in the assay on Tov112D was “inactive” each time.

For the molecule `CC(C(=O)O)c1ccc(-c2ccccc2)c(F)c1` (stereo not drawn), the Potency entry with MKL-1, in the assay with MKL-2, in the assay on UISO and with WaGa was “inactive” throughout. The activity, negative = cell killing in [1] (setting [2]) was -24.7%; in assay [1] (setting [3]), -12.6%; in [1] (setting [4]) it was -11%; in assay [1] (setting [5]), -20.3%.

`COc1cc2nc(-c3ccc(N4CCN(C)CC4)cc3)nc(NCCN3CCOCC3)c2cc1OC`: the Potency is 0.0235 µM (active) in the assay on MKL-1; 0.105 µM (active) in the assay with MKL-2; 0.118 µM (active) with UISO; 0.118 µM (active) in the assay on WaGa; 15.8 µM (active) with PA-1. For the same molecule, the Potency result with C33A, in the assay on Es-2, in the assay on HeLa, in the assay with Hek293T, in the assay on JEG-3 and with Tov112D was “inactive” throughout.

As to `O=C1NC(=O)C(c2ccccc2)(c2ccccc2)N1`, the Potency entry with MKL-1, in the assay on MKL-2, in the assay on UISO, in the assay on WaGa, in the assay on C33A and in the assay on CASKI was “inactive” in each case. Moreover, the Potency result with Es-2, in the assay with HeLa, in the assay on Hek293T, in the assay with JEG-3, in the assay with OV90 and with PA-1 was “inactive” each time. The Potency result with SKOV3, in the assay with Tov-21-G and with Tov112D was “inactive” in each case. In addition, the activity, negative = cell killing is -5.12% in assay [1] (setting [6]), -12.9% in assay [1] (setting [7]), -29.6% in assay [1] (setting [8]) and 10.5% in assay [1] (setting [9]).
